# In PubChem BioAssay (Tox21):
# “And” between values parts separate entries of the source, which are not always exact repeats. Identical values can stand only once. Inconclusive results are not listed. A call without a number means that no potency is given here. More than one record can exist for a structure, and the calls need not agree. The source made the active and inactive calls. Unless noted, calls come from the whole dose curve; as a rule, active = well fitted curve in the direction sought with a large enough effect in the repeat runs; inconclusive = weak or mixed curves; inactive = no such curve, though single readings can be large; an effect the other way counts as inactive or inconclusive.
# Key:
# [1] = qHTS assay to identify small molecule antagonists of the androgen receptor (AR) signaling pathway using the MDA cell line in the presence of 0.5 nM R1881 - cell viability counter screen (AID 1259242); note: nearly all actives have a fitted effect of over 45% in size
# Method in brief: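 R1881 at 0.5 nM final stimulated MDA-kb2 cells during 16 hr compound treatment at 37C. Cytotoxicity read: CellTiter-Fluor fluorescence after 30 min.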
# [2] = qHTS assay to identify small molecule phospholipidosis (PLD) inducers (AID 1259344; active = well fitted curve in the direction sought with a large enough effect; an effect the other way counts as inactive or inconclusive)
# Method in brief: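 Phospholipidosis is scored by imaging LipidTOX-stained pits in HepG2 cells exposed to compound for 24 h at 37 C; pit counts and integrated intensities per well and per cell serve as outputs.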
# [3] = qHTS assay to identify small molecule HDAC inhibitors (AID 1259364); note: potency is the fitted concentration of half-maximal effect;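 note: wild-type HCT-116 cells with endogenous class I/II HDAC activity; nearly all actives have a fitted effect of over 45% in size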
# Method in brief: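 Relative class I and II HDAC activity is taken from the luminogenic signal in HCT-116 cells, with compound exposure 2 hr and reagent development 30 min at room temperature.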
# [4] = qHTS assay to identify small molecule HDAC inhibitors - cell viability counter screen (AID 1259365); note: series mostly up to about 92 µM; nearly all actives have a fitted effect of over 50% in size
# Method in brief: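 HCT-116 wild-type, overnight attachment; 2hr drug exposure, 37C; CellTiter-Glo luminescent ATP readout after 30min RT.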
# [5] = qHTS assay to identify small molecule agonists of the sonic hedgehog signaling (Shh) pathway - cell viability counter screen (AID 1259366); note: nearly all actives have a fitted effect of over 50% in size; note: potency is the fitted concentration of half-maximal effect
# Method in brief: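 Compounds in DMSO were pin-transferred onto 3T3 Gli1-Luc cells that had settled 4hr; plates then stood 24hr at 37C and 5% CO2. One hour before the end, CellTiter-Fluor was added and fluorescence recorded.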
# [6] = qHTS assay to identify small molecule agonists of the sonic hedgehog signaling (Shh) pathway (AID 1259368; calls by dose curve;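 note: NIH/3T3-derived 3T3Gli1-Luc cells carrying a stable Gli1-driven firefly luciferase reporter; series mostly up to about 92 µM; nearly all actives have a fitted effect of over 15% in size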)
# Method in brief: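 Mouse fibroblast (NIH/3T3) reporter cells with stably integrated Gli1-Luc were treated 24 hr with compound; firefly luciferase luminescence served as the read-out.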
# [7] = qHTS assay to identify small molecule antagonists of the sonic hedgehog signaling (Shh) pathway (AID 1259369; calls by dose curve; note: nearly all actives have a fitted effect of over 45% in size; note: potency is the fitted concentration of half-maximal effect)
# Method in brief: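 Conditioned medium drives Shh signalling in 3T3Gli1-Luc cells; compounds in DMSO co-applied, 24hr at 37 C, then luciferase luminescence.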
# [8] = target: Estrogen receptor beta (Homo sapiens) (UniProt Q92731); test: qHTS assay to identify small molecule agonists of the estrogen receptor beta (ER-beta) signaling pathway (AID 1259377; active = well fitted activation curve with a large enough effect in the signal ratio in the repeat runs, not every such curve was filed as active; the % refers to the signal ratio)
# Method in brief: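 qHTS in ER-beta-UAS-bla HEK293T cells: 6 hr settling, then 16 hr compound at 37C, then LiveBLAzer substrate 2 h at RT before fluorescence reading.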
# [9] = target: Estrogen receptor beta (Homo sapiens) (UniProt Q92731); test: qHTS assay to identify small molecule antagonists of the estrogen receptor beta (ER-beta) signaling pathway (AID 1259378; active = well fitted inhibition curve with a large enough effect in the signal ratio in the repeat runs, not every such curve was filed as active; the % refers to the signal ratio; note: potency is the fitted concentration of half-maximal effect)
# Method in brief: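 Antagonist mode: compounds added to beta-lactamase reporter HEK293T ER-beta-UAS cells stimulated with E2 (1nM final), 16 hr at 37C. LiveBLAzer B/G FRET substrate, 2 hours room temperature, fluorescence read-out.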
# [10] = qHTS assay to identify small molecule agonists of the androgen receptor (AR) signaling pathway in the presence of an antagonist - cell viability counter screen (AID 1259379); note: nearly all actives have a fitted effect of over 25% in size; note: potency is the fitted concentration of half-maximal effect
# Method in brief: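 A CellTiter-Fluor read-out measured viability of MDA-kb2 reporter cells (MMTV promoter with AR and GR response elements). Treatment: nilutamide 3.0uM final with compounds at 15 concentrations, 16 hr, 37C, 0% CO2.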
# [11] = qHTS assay to identify small molecule agonists of the estrogen receptor beta (ER-beta) signaling pathway - cell viability counter screen (AID 1259380); note: nearly all actives have a fitted effect of over 30% in size; note: potency is the fitted concentration of half-maximal effect
# Method in brief: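 Cells used were ER-beta-UAS-bla HEK293T in medium with 2% charcoal-stripped FBS. They were treated for 16 hr at 37C. Viability came from CellTiter-Glo luminescence.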
# [12] = qHTS assay to identify small molecule antagonists of the estrogen receptor beta (ER-beta) signaling pathway - cell viability counter screen (AID 1259382); note: nearly all actives have a fitted effect of over 55% in size; note: potency is the fitted concentration of half-maximal effect
# Method in brief: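 Agonist-stimulated (1nM E2) ER-beta-UAS-bla HEK293T cells are incubated with library compounds for 16 hr at 37C. Cell viability is then assessed in the reporter-assay wells by adding CellTiter-Glo and reading luminescence after 30 min.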
# [13] = qHTS assay to identify small molecule agonists or antagonists of the thyroid stimulating hormone receptor (TSHR) signaling pathway - wild type cell line counter screen (AID 1259384; calls by dose curve)
# Method in brief: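 Counter screen in untransfected Hek293: compounds (15-point titration, triplicate) plus phosphodiesterase inhibitor Ro20-1724 added after 18 h plating; 30 min RT. Intracellular cAMP via competitive d2/cryptate immunoassay, 1 h incubation.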
# [14] = target: Thyrotropin receptor (Homo sapiens) (UniProt P16473); test: qHTS assay to identify small molecule antagonists of the thyroid stimulating hormone receptor (TSHR) signaling pathway (AID 1259385; calls by dose curve; note: nearly all actives have a fitted effect of over 20% in size)
# Method in brief: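 Antagonist mode: compound-treated TSHR-expressing HEK293 cells were stimulated with 1.5 ng/mL TSH (final) in presence of Ro20-1724 for 30 min at RT. HTRF cAMP detection after 1 h; each compound tested at 15 concentrations, triplicate.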
# [15] = qHTS assay to identify small molecule agonists of the estrogen receptor alpha (ER-alpha) signaling pathway in the presence of an antagonist - cell viability counter screen (AID 1259386);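 note: cells exposed to compounds for 22 h at 37 °C before the viability read; nearly all actives have a fitted effect of over 30% in size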; note: potency is the fitted concentration of half-maximal effect
# Method in brief: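 ICI-182,780 at 10.0nM final accompanies the compound titration (15 concentrations, 22hr, 37C) on VM7Luc4E2 cells. The CellTiter-Fluor fluorescence readout runs in the same wells as the luciferase assay.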
# [16] = target: Estrogen receptor (Homo sapiens) (UniProt P03372); test: qHTS assay to identify small molecule antagonists of the estrogen receptor alpha (ER-alpha) signaling pathway using the BG1 cell line in the presence of 0.1 nM 17-beta-estradiol (AID 1259244); note: nearly all actives have a fitted effect of over 50% in size
# Method in brief: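 VM7Luc4E2; 4xERE-luciferase; 0.1 nM E2 final; 22 h co-incubation, 37C; ONE-Glo luminescence after 30 min at room temperature.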
# [17] = qHTS assay to identify small molecule antagonists of the sonic hedgehog signaling (Shh) pathway - cell viability counter screen (AID 1259367); note: nearly all actives have a fitted effect of over 55% in size; note: potency is the fitted concentration of half-maximal effect
# Method in brief: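 Cells: 3T3 Gli1-Luc, 2,000/well, 4 hr pre-incubation. Compounds in DMSO, then conditioned medium. Incubation 24 hr, 37C, 5% CO2. CellTiter-Fluor at 23 hr, 1 hr, fluorescence.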
# [18] = target: Estrogen receptor (Homo sapiens) (UniProt P03372); test: qHTS assay to identify small molecule agonists of the estrogen receptor alpha (ER-alpha) signaling pathway in the presence of an antagonist (AID 1259383; calls by dose curve; note: nearly all actives have a fitted effect of over 15% in size; note: potency is the fitted concentration of half-maximal effect; for activation: top concentration of the series differs between compounds)
# Method in brief: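 Using VM7Luc4E2 cells seeded 24hr before treatment, antagonist ICI-182,780 (10.0nM final) was added, followed by compounds at 15 concentrations. Plates incubated 22hr; ONE-Glo luminescence quantified reporter activity.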
# Chain of Thyrotropin receptor (Homo sapiens) (P16473 whole entry, looked up): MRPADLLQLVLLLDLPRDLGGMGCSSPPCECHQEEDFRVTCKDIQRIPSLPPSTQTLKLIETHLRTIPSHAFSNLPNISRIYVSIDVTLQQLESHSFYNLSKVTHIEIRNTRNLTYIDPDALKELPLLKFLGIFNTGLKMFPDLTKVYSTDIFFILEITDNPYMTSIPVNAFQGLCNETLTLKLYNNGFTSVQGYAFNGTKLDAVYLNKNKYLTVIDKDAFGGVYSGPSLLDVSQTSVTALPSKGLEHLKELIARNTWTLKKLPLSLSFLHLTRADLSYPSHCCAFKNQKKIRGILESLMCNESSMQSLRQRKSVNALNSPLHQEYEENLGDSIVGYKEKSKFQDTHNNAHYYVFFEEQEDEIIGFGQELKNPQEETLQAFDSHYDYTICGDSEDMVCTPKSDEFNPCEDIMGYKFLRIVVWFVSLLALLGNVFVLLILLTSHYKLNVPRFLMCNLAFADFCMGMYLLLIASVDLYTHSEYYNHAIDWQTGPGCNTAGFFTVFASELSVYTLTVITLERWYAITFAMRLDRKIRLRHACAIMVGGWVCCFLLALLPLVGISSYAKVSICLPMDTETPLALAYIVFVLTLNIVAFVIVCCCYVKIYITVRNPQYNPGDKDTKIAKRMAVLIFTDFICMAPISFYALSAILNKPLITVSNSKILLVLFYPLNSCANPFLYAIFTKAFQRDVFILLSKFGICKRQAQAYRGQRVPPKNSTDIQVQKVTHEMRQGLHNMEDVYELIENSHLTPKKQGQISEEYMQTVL
# Chain of Estrogen receptor beta (Homo sapiens) (Q92731 whole entry, looked up): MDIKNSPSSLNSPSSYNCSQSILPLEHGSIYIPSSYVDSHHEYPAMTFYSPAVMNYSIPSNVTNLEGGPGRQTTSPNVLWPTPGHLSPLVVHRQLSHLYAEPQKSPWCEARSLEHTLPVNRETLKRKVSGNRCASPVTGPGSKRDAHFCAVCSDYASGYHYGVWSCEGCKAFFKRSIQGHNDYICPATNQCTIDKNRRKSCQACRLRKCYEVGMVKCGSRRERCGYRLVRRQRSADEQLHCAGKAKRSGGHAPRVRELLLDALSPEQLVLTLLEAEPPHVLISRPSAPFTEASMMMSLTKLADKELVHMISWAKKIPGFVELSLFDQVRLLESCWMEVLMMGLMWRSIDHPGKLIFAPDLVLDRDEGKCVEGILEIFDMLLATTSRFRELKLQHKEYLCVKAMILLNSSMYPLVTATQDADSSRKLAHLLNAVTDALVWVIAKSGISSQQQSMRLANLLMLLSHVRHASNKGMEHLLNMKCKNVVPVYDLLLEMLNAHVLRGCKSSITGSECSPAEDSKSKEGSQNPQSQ
# Chain of Estrogen receptor (Homo sapiens) (P03372 whole entry, looked up): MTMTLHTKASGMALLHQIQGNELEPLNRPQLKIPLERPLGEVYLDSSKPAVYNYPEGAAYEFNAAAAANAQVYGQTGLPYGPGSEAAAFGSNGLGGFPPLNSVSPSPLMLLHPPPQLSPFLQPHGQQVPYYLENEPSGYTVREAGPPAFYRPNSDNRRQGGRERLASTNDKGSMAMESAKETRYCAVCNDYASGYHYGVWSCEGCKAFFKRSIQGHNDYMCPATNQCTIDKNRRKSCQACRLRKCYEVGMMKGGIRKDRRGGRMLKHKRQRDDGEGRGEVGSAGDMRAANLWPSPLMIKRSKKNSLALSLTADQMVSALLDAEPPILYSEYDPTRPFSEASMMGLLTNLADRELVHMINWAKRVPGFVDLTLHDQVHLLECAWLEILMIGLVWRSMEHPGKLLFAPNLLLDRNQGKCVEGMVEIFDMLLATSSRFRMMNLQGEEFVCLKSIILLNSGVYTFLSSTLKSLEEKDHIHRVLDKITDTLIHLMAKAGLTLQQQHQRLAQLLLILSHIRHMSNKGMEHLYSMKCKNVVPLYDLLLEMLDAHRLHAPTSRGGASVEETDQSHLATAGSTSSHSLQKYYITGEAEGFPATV
Structure (SMILES),Potency [1],Potency [2],Potency [3],outcome [4],Potency [5],outcome [6],Potency [7],outcome [8],Potency [9],Potency [10],Potency [11],Potency [12],Potency [13],outcome [14],Potency [15],Potency [16],Potency [17],Potency [18]
CCCCNC(=O)NS(=O)(=O)c1ccc(N)cc1,inactive,inactive,inactive,inactive,inactive,inactive,inactive,inactive,inactive,inactive,inactive,inactive,inactive,inactive,,,,
NC(=O)NO,inactive,inactive,inactive,inactive,inactive,,inactive,inactive,inactive,inactive,inactive,inactive,inactive,inactive,inactive,,,
Nc1ccc(N=Nc2ccccc2)c(N)n1,,inactive,13.8 µM (active) and 17.2 µM (active) and 10.6 µM (active),inactive,27.4 µM (active) and 27.3 µM (active),inactive,inactive,,54.5 µM (active),48.8 µM (active) and 30.6 µM (active) and 15 µM (active),,inactive,inactive,inactive,30.8 µM (active) and 24.3 µM (active) and 26.6 µM (active),inactive,27.4 µM (active) and 24.3 µM (active),1.93 µM (active) and 3.76 µM (active)
N[C@@H](Cc1c[nH]c2ccccc12)C(=O)O,inactive,,inactive,inactive,inactive,,inactive,inactive,inactive,inactive,inactive,inactive,inactive,inactive,inactive,,,
C#C[C@]1(O)CC[C@H]2[C@@H]3CCc4cc(O)ccc4[C@H]3CC[C@@]21C,inactive,inactive,inactive,inactive,inactive,inactive,1.71 µM (active) and 9.69 µM (active),,,inactive,60.7 µM (active) and 48.6 µM (active),54.1 µM (active) and inactive,inactive,inactive,inactive,,inactive,
NC(=O)c1ccc([N+](=O)[O-])cc1Cl,inactive,inactive,inactive,inactive,inactive,inactive,inactive,inactive,inactive,inactive,inactive,,inactive,inactive,inactive,,,
CC(C)=CCC/C(C)=C/CO,inactive,inactive,inactive,inactive,inactive,inactive,inactive,,,inactive,inactive,inactive,inactive,inactive,inactive,,,
CCCCC/C(C=O)=C\c1ccccc1,inactive,inactive,inactive,inactive,inactive,inactive,inactive,inactive,inactive,inactive,inactive,inactive,inactive,inactive,inactive,,,
C=C(C)OC(C)=O,inactive,,inactive,inactive,inactive,inactive,inactive,inactive,inactive,inactive,inactive,,inactive,inactive,,inactive,,inactive
CCN(CC)CCOC(=O)c1ccc(N)cc1,inactive,inactive,inactive,inactive,inactive,,inactive,,,inactive,inactive,,inactive,inactive,inactive,,inactive,
CC1=C(/C=C/C(C)=C/C=C/C(C)=C/C(=O)O)C(C)(C)CCC1,inactive,inactive,inactive,inactive,inactive,,inactive,,,inactive,19.4 µM (active) and 21.7 µM (active) and 15 µM (active),inactive,,,inactive,,inactive,inactive
CCc1cc(C(N)=S)ccn1,inactive,inactive,inactive,inactive,inactive,inactive,inactive,,,inactive,inactive,inactive,inactive,inactive,inactive,,,
CC(C)CC(C)CC(O)CC(C)C (centres undefined),inactive,,inactive,inactive,inactive,inactive,inactive,,,inactive,inactive,,,,,,inactive,
O=C1CCCCCN1,inactive,,inactive,inactive,15.4 µM (active) and inactive,,1.54 µM (active) and inactive,inactive,inactive,inactive,inactive,,inactive,inactive,,,3.86 µM (active) and inactive,
